Screens (PubChem BioAssay)
This is a sample that favours compounds with a hit; in the whole collection about 2.3% have one here.
Tau fibril ThT = blocks human tau fibril formation measured by thioflavin T; P10636; recombinant tau K18 P301L, heparin-induced fibrillization, ThT fluorescence; Potency, µM (top dose mostly 57.4 µM), for inactives: at the highest dose activity, negative = inhibition, most hits filed as inhibitors; 270,000 compounds, 2.1% hits; AID 1460; further: potency means the concentration at half of the fitted maximal effect; nearly all actives have a fitted effect of over 55% in size
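K18 P301L tau (15 uM + 0.24 uM Alexa 594-tagged), heparin 20 uM, NaOAc pH 7, 6 h 37 C; ThT 30 uM, 1 h RT, ex 450/em 510 nm.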
USP1-UAF1 inh = inhibitors of human USP1/UAF1 deubiquitinase; O94782; recombinant USP1/UAF1, Ub-Rhodamine cleavage fluorescence; Potency, µM (series often up to 57.1 µM), inactives show top-dose activity change, negative = inhibition, hits mostly inhibitors; 390,000 compounds, 0.23% hits; AID 743255; further: potency means the concentration at half of the fitted maximal effect; nearly all actives have a fitted effect of over 60% in size
Target sequence (O94782 whole entry, looked up): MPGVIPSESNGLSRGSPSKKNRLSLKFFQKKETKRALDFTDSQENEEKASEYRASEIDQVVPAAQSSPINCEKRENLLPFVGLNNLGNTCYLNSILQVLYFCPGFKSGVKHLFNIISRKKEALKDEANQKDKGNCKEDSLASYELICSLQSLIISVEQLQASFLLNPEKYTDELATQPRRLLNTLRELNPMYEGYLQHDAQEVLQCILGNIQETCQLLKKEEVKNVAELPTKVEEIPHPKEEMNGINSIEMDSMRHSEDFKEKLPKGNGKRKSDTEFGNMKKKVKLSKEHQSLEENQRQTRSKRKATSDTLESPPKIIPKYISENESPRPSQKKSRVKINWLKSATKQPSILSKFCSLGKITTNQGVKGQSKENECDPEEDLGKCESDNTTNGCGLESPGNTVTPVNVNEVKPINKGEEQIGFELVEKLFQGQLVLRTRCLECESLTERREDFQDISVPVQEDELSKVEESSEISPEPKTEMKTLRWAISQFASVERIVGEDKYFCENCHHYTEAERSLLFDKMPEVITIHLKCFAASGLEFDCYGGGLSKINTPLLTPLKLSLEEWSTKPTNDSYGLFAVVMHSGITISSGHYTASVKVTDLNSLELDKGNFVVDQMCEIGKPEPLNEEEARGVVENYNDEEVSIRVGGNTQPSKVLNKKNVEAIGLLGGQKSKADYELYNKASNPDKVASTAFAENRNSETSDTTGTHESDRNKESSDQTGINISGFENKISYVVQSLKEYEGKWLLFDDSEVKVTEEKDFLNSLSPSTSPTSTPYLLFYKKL
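In this screen, compounds sit with the deubiquitinase complex (1nM) for 15 min at room temperature before Ub-Rho is added at 150nM final. Fluorescence rise is then followed for 6 reads every 60 seconds.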
FBPA coupling cs = inhibits coupling enzyme system, counter-screen for aldolase hits; 290,000 compounds, 0.67% hits; coupling enzyme system counterscreen, AmpLite Red fluorescence; activity change, negative = inhibition, % at 58.2 µM, hits read low; in the data active means activity change below about -30%
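Compounds tested against the coupling enzymes alone at 57.5 uM final; readout was AmpLite Red fluorescence (525/598 nm) after 20 min at RT.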
Tau fluor counter = counter-screen for tau fibril formation inhibitors; tau K18 P301L (four-repeat tau fragment) Alexa594 fluorescence, heparin fibrillization; Potency, µM (doses to about 57.7 µM), for the others: at the highest dose activity change, negative = decrease; 280,000 compounds, 0.93% hits; AID 1463; further: potency means the concentration at half of the fitted maximal effect; nearly all actives have a fitted effect of over 55% in size
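Human K18 P301L tau (15 uM unlabeled plus 0.24 uM Alexa 594-labeled, final) in 100 mM sodium acetate pH 7 was mixed with compound and 20 uM heparin and incubated 6 hr at 37 C.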
Tau FP inhib = blocks human tau fibril formation measured by polarization; P10636; K18 P301L tau heparin fibrillization, Alexa594 FP, 6 h; Potency, µM (titrated, usually from 57.7 µM), inactives show at the top dose activity, negative = inhibition, usual class: inhibitors; 280,000 compounds, 0.39% hits; AID 1468; further: potency means the concentration at half of the fitted maximal effect; nearly all actives have a fitted effect of over 55% in size
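Human K18 P301L fragment (15 uM unlabeled plus 0.24 uM Alexa 594-labeled) in 100 mM sodium acetate pH 7 with compound, aggregation induced by 20 uM heparin for 6 hr at 37 C. ThT (30 uM) added for 1 hr, then Alexa 594 FP read.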
The depositor's hits bear a star; ? = inconclusive; · = not tested or not shown; [ ] = remark or other dose. Unless noted, the call rests on the fitted dose curve; in most records, active means well fitted curve in the direction sought with a large enough effect; inconclusive means small, poorly fitted or top-dose-only effect, or another doubt; inactive means no such curve, though single readings can be large; an effect the other way counts as inactive or inconclusive. On the % scale 0 is the no-effect control and ±100 the full control effect.

SMILES	Tau fibril ThT	USP1-UAF1 inh	FBPA coupling cs	Tau fluor counter	Tau FP inhib
O=C1/C(=C/c2cccnc2)CC/C1=C\c1cccnc1	?	-19%	1	0%	-3%
Oc1ccc(C=NNc2nc3ccccc3s2)c(O)c1	·	-21%	·	·	·
Cc1ccc(C(=O)N2CCN(c3ccccc3)CC2)cc1NC(=O)c1nsc2ccccc12	-12%	4%	·	-22%	6%
Cc1ccc(NC(=O)Nc2ccc3nc(N4CCN(C)CC4)cc(C)c3c2)cc1C	8.9µM*	-18%	·	4.5µM*[quencher]	3%
CCOC(=O)c1ccc2oc(=O)n(Cc3ccccc3)c2c1	5%	-30%	·	2%	3%
N#CSCC(=O)c1cccc2ccccc12	25µM*	-17%	-3	-12%	?
COc1ccc([N+](=O)[O-])cc1NC(=S)NC(C)=O	-4%	-21%	0	4%	1%
O=C(N/N=C\c1ccc(Sc2ccccn2)o1)c1cccc(F)c1	-2%	-13%	1	-12%	-9%
COC(=O)c1ccccc1NC1=C/C(=N\S(=O)(=O)c2cccs2)c2ccccc2C1=O	?	4µM*	4	?	-10%
CCC1C/C(=C\c2cccnc2)C(=O)/C(=C/c2cccnc2)C1 (centres undefined)	10µM*	?	-1	-11%	?
CCOC(=O)/C(=C\c1cccc(O)c1)c1nc2sc(C)c(C)c2c(=O)[nH]1	20µM*	-16%	1	-16%	?
CCOc1ccc(N2CC(NC(=O)C3CCCC3)CC2=O)cc1 (centres undefined)	7%	?	·	2%	?
Cc1ccc(NC2=C(N3CCOCC3)C(=O)c3ccccc3C2=O)cc1	?	40µM*	-50*	?	?
CN(CCO)c1cc(Sc2nc3ccccc3s2)c2nonc2c1[N+](=O)[O-]	28µM*	-18%	-7	?	-14%
COC(=O)C1=NOC2(C=C(Br)C(OC)=C(Br)C2=O)C1 (centres undefined)	4µM*	·	2	-23%[11.6 µM]	?
COc1ccc(C(=O)CCNc2ccc(F)cc2)cc1	·	5%	0	·	·
CC1=CN2C(=N)/C(=C/c3ccco3)C(=O)N=C2S1	?	-4%	-3	-8%	6%
O=C1C(=O)N(C2CCN(S(=O)(=O)c3ccccc3)CC2)CCN1Cc1ccccc1	5%	-15%	·	-2%	-4%
O=C[C@@H]1CCCN1C(=O)[C@@H]1CCCN1C(=O)OCc1ccccc1	18µM*	·	·	-24%	22µM*
O=[N+]([O-])c1ccccc1-c1ccc(C(=S)N2CCN(c3ccccc3)CC2)o1	11µM*	-4%	-11	?	-7%
CCC1CN(C(=O)N2CCC(C(=O)N3CCN(c4ccccc4F)CC3)CC2)c2ccccc2O1 (centres undefined)	?	-26%	·	14µM*[quencher]	10%
COc1cc(/C=C2/SC(=S)NC2=O)ccc1OS(=O)(=O)c1ccc(C)cc1	16µM*	?	6	?	0%
O=C(/C(=C/O)N=Nc1ccccc1)c1ccncc1	14µM*	-10%	1	-19%	-3%
CCOC(=O)c1ccccc1NC(=O)C(=O)Nc1ccc2nc3n(c(=O)c2c1)CCCCC3	-13%	-13%	·	-15%	0%
COc1ccc(OC)c(-c2c3cc(O)c(=O)cc-3oc3cc(O)c(O)cc23)c1	3.2µM*	?	-53*	?	16µM*
SMILES	Tau fibril ThT	USP1-UAF1 inh	FBPA coupling cs	Tau fluor counter	Tau FP inhib
Cn1c(NNC(=O)c2ccc(C(C)(C)C)cc2)cc(=O)n(C)c1=O	-15%	-22%	-34*	-8%	2%
Cc1cccc(NC(=O)c2nc[nH]c2C(=O)N[C@@H](C)C(=O)OCc2ccccc2)c1	0%	?	-1	?	14µM*
Cc1c(Cl)cccc1NC(=O)Nc1nnc(N2CCCCCC2)s1	-1%	-11%	·	-10%	-11%
Nc1cc(=O)[nH]c(SCc2cccc3ccccc23)n1	·	-24%	4	·	·
COc1ccc(Nc2cc(C(=O)NCc3ccccc3)c3ccccc3n2)cc1	-13%	?	·	?	?
CCC(=O)Nc1c(C#N)c2nc3ccccc3nc2n1-c1ccccc1C	-3%	-14%	0	-4%	-2%
CCCCNC(=O)CSc1nc2ccc(N3CCOCC3)cc2c(=O)n1CCc1ccccc1	?	-11%	-37*	?	6%
Cc1[nH]c2ccccc2c1/C=N/NC(N)=S	?	-9%	-1	-18%	-2%
CC(C)(C)C1CCc2c(sc(NC(=O)c3ccc(Cl)cc3)c2C(=O)NCc2ccco2)C1 (centres undefined)	1%	-14%	·	-4%	-12%
O=S(=O)(O)c1ccc(O)c2cc(Nc3ccccc3)ccc12	·	13µM*	·	·	·
NC(=O)C1CCN(C2=C(Cl)C(=O)c3ccccc3C2=O)CC1	13%	32µM*	-51*	3%	3%
CCOc1ccc(NC(=O)Cn2c(=O)n(CCCS(=O)(=O)C3CCCCC3)c(=O)c3ccccc32)cc1	?	?	·	-29%	-9%
O=[N+]([O-])c1ccc(S(=O)(=O)Nc2ccc(-c3csc(-c4ccccc4)n3)cc2)cc1	?	·	-1	8.9µM*[quencher]	-7%
COC(=O)C1=C(C(=O)OC)C2C=CC1C1C(OC(C)=O)C(OC(C)=O)C21 (centres undefined)	·	-25%	·	·	·
N#Cc1cc2cc3c(cc2nc1SCC(=O)N1CCOCC1)OCCO3	·	-17%	-1	·	·
O=C(Nc1ccc(C(F)(F)F)cc1)C1(c2cccs2)CCOCC1	19%	-17%	·	-12%	-12%
N#CCCn1nc(-c2ccc(Br)cc2)cc1Nc1ccccc1NC(=O)C(F)(F)F	?	-19%	-8	20µM*[quencher]	15%
CCc1cc(C(=O)Cc2cnn(-c3ccccc3)c2)c(O)cc1O	?	-12%	-3	?	?
